Source: PubChem
Many of the other results were omitted from the sample, so hits are more common in it than they were.
Shiga inhibitor: inhibitors of Shiga toxin in Vero cells | Vero cells, Shiga toxin protein synthesis inhibition reporter | inhibition, % at 38.7 µM | 290,000 compounds, 9.2% hits | AID 2315; in the data active = inhibition mostly above about 28%, no sharp cut-off; inactive = mostly below about 43%; note: 0% is about no effect
Cycloheximide cs: counter-screen hit for Shiga toxin inhibitors, cycloheximide; max response, %; 300,000 compounds, 12% hits; cell reporter, cycloheximide protein synthesis inhibition counterscreen; AID 2314; in the data active = max response mostly above about 13%, no sharp cut-off; inactive = mostly below about 14%; note: read at 38.3 µM for the half of the compounds with a filed dose; 0% is about no effect
Lassa entry inh: blocks Lassa virus binding to or entry into cells | Potency, µM (highest dose often 37.9 µM), inactives show top-dose activity change, negative = inhibition, usual class: inhibitors | Lassa virus pseudotype entry inhibition, cell reporter | 300,000 compounds, 1.2% hits; calls by dose curve; tested in HEK293 cells; note: potency is the fitted concentration of half-maximal effect; % is set by controls: 0 for no effect and ±100 for the full control effect; nearly all actives have a fitted effect of over 50% in size
AMA1-RON2 inh: inhibitors of Plasmodium falciparum AMA1-RON2 interaction. 360,000 compounds, 0.2% hits. AlphaScreen AMA1-biotinylated RON2 peptide binding. AID 720542. Potency, µM (titrated, usually from 58.2 µM), for the others: at the highest dose activity change, negative = inhibition, hits mostly inhibitors; active = well fitted inhibition curve with a large enough effect; inconclusive = small, poorly fitted or top-dose-only effect; inactive = no such curve, though single readings can be large or run the other way;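 note: potency is the fitted concentration of half-maximal effect; 0% = vehicle wells and -100% = peptide control; nearly all actives have a fitted effect of over 45% in size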
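AMA1 (3D7) with his tag at 25 nM final met compounds first, then biotinylated RON2 peptide at 25 nM; detection used donor plus acceptor beads, 10 µg/mL apiece, read by AlphaScreen after 30 min at room temperature.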
MARV entry inh: inhibitors of Marburg virus binding or cell entry; Marburg virus pseudotyped entry inhibition, cell reporter; Potency, µM (doses to about 37.8 µM), inactives show at the top dose activity change, negative = inhibition, most hits filed as inhibitors; 300,000 compounds, 1.8% hits; calls by dose curve; tested in HEK293 cells; note: potency is the fitted concentration of half-maximal effect; % is set by controls: 0 for no effect and ±100 for the full control effect
* = called active by the depositor; ? = inconclusive; · = no result shown; + = active, no number; [ ] = remark or other dose.

SMILES	Shiga inhibitor	Cycloheximide cs	Lassa entry inh	AMA1-RON2 inh	MARV entry inh
Cc1cn(-c2ccc(Br)cc2)[nH]c1=O	64*	39*	6%	-4%	-3%
Cc1nnc(NS(=O)(=O)c2ccc(N=Nc3ccc(N)nc3N)cc2)s1	·	·	-11%	?	-6%
CCOc1ccc(/C=N/Nc2ccccc2)cc1	47*	27*	·	-8%	·
COC(=O)c1ccc(NC(=O)Cc2ccccc2)cc1	100*	50*	17%	20%	?
Cc1ccc(/C=C/C(=O)NC2CCS(=O)(=O)C2)cc1 (centres undefined)	14	20*	·	-2%	·
Cc1ccc(C(=O)NCCc2nnc3ccc(SCC(=O)N4CCCC4)nn23)cc1	53*	42*	?	4%	7%
COc1cc2c(cc1OC)[C@H]1C(=O)c3ccc4c(c3O[C@H]1CO2)C[C@@H](C(C)(C)O)O4	·	·	·	14%	·
O=C(O)C1CCCCN1C(=O)c1ccc(S(=O)(=O)N2CCCCCC2)cc1 (centres undefined)	·	·	-5%	-1%	0%
CCOC(=O)N1CCC(NC(=O)c2cc(COc3ccccc3SC)on2)CC1	35	27*	-28%	5%	-20%
O=C(C=Cc1ccccc1)c1ccccc1O	·	·	-8%[14.3 µM]	·	?
CCOC(=O)c1ccc(N=c2scc(C)n2CC)cc1	80*	40*	?	?	5.6µM*
CC(C)c1onc(C(=O)N(C)Cc2ccccc2)c1[N+](=O)[O-]	1	5	-6%	-2%	-3%
Cc1cccc(C2c3[nH]c4ccccc4c3CCN2C(=O)c2cc(CC(C)C)[nH]c(=O)n2)n1 (centres undefined)	15	-2	·	18%	·
O=C(c1ccco1)N1CCN(C(=O)c2cc(-c3ccncc3)nc3ccc(Br)cc23)CC1	·	·	-14%	4%	?
COc1cccc(NC(=O)CNC(=O)Cn2c(C)cc3ccccc3c2=O)c1	·	·	-2%[46.1 µM]	·	?
COc1cc2oc3ccccc3c2cc1N(CC(=O)N1CCCCC1)S(=O)(=O)c1ccc(C)cc1	16	1	?	-9%	14µM*
O=C(/C=C1\NC2(CCCC2)Cc2ccccc21)C(=O)N/N=C/c1ccccc1O	31	23*	15µM*	42%	11µM*
COC(=O)c1c(C)[nH]c(C(=O)C(C)OC(=O)c2cnc(C)cn2)c1C (centres undefined)	·	·	-2%	10%[11.6 µM]	-11%
O=S(=O)(Cc1ccccc1)N(O)c1ccccc1	5	10	16%	5%	29%
CC(=O)C1=C(c2ccc(Br)cc2)N(C(C)=O)n2c(nnc2C2CCCCC2)S1	·	·	-1%[46.1 µM]	·	·
O=C(COc1ccccc1Cl)Nc1ccc2c(c1)OCCO2	87*	45*	-13%	1%	?
Cc1cc(C)c(NC(=O)C2CC(=O)N(c3ccc4c(c3)OCCO4)C2)c(C)c1 (centres undefined)	13	26*	7%	-5%	?
c1ccc(-c2ccccc2OCCCCN2CCCCC2)cc1	-7	0	?	7%	7.1µM*
O=C(Cc1ccc(Cl)cc1)N1CCc2ccccc2C1	·	·	·	2%	·
O=C(Nc1ccc(C(=O)NN2C(=O)c3ccccc3C2=O)cc1)c1ccccc1	-4	-4	·	7%	·
SMILES	Shiga inhibitor	Cycloheximide cs	Lassa entry inh	AMA1-RON2 inh	MARV entry inh
S=C(Nc1ccc(Oc2ccc(NC(=S)NC3CCCCC3)cc2)cc1)NC1CCCCC1	37	4	?	16%[2.32 µM]	?
O=C(Nc1ccccn1)c1ccc(Br)s1	·	40*	?	7%	-34%
COc1ccc(-c2nn(-c3ccccc3)cc2/C=N/Nc2ccc3ccccc3n2)cc1OC	80*	34*	?	-5%	?
O=C(NCc1ccc2c(c1)CCN2C(=O)c1ccccc1)c1cc2ccccc2[nH]1	·	·	-20%[46.1 µM]	·	·
c1ccc(SCc2nc(-c3ccncc3)no2)cc1	84*	44*	9%	7%	22%
CCOc1ccc(S(=O)(=O)NCCc2c(C)[nH]c3c(Cl)cccc23)cc1C	·	·	-21%[46.1 µM]	·	-15%[46.1 µM]
Cc1ccc(NC(=O)c2cc(S(=O)(=O)N3CCCCC3)c[nH]2)cc1N(C)C	·	·	15%[46.1 µM]	·	·
COc1cc(/C=N/Nc2ccnc(=O)[nH]2)ccc1O	67	32*	·	73%	·
O=c1c2oc3ccccc3c2n(Cc2ccccc2Cl)c(=O)n1Cc1ccc2c(c1)OCO2	·	·	11%[46.1 µM]	·	·
Cc1cc(C)n(CCNC(=O)CCc2nnc(CCc3ccccc3)o2)n1	-1	-3	·	-3%	·
O=C(Nc1cccc(S(=O)(=O)N2CCCCC2)c1)c1ccc2ncsc2c1	89*	86*	·	0%	·
CC(CCC(=O)OC[C@H]1O[C@H](C#Cc2ccccc2)C=C[C@H]1Oc1ccc(C)cc1)=NO[C@@H](C)CN1CCCCc2nc(C)c(C)cc21	·	·	·	·	-16%[14.2 µM]
O=C(C1CCC(CNS(=O)(=O)c2cccs2)CC1)N1CCN(c2ccc(F)cc2)CC1 (centres undefined)	-7	-3	?	5%	3.2µM*
C[C@@H]1CN([C@@H](C)CO)C(=O)c2c(c3ccccc3n2C)-c2ccccc2CO[C@H]1CN(C)C(=O)[C@H](C)c1ccccc1	·	·	·	-4%	·
O=C(Nc1cccc(Br)c1)c1ccc(OC2CSC2)cc1	147*	43*	·	·	·
O=C(c1cc(-c2ccc(O)cc2)on1)N1CCc2ccccc2C1	46	5	·	-17%	·
O=C(Nc1ccc(-c2csc(Nc3ccccc3)n2)cc1)c1ccccc1	16	2	·	11%	·
C/C(=N\NC(=O)c1cccc(S(=O)(=O)N2CCOCC2)c1)c1cc2ccccc2o1	-7	-5	·	16%	·
COc1ccc(C(=O)NNS(=O)(=O)c2ccccc2)cc1	55	17*	1%	-17%	?
CC(C)c1ccc(OCCCCN2CCCCC2)cc1	15	-1	18%	-13%	11µM*
CCN(CC)CCc1c(C)[nH]c(C(=O)OCc2ccccc2)c1C	-24	-2	-9%	-7%	26µM*
Cc1sc2ncnc(SC(C)C(=O)N3c4ccccc4Sc4ccccc43)c2c1C (centres undefined)	13	-2	?	-16%	11µM*
O=C(COc1ccccc1)Nc1ccc(Cl)cc1C(=O)c1ccccc1	-3	5	-23%	-19%	?
O=c1cc2[nH]c3ccccc3c(=O)n2nc1-c1ccccc1	64	25*	-2%	-8%	?
CCOc1ccc(OCc2cccc(C(=O)N3CCCCCC3)c2)cc1	+	65*	3.5µM*	-10%	?
SMILES	Shiga inhibitor	Cycloheximide cs	Lassa entry inh	AMA1-RON2 inh	MARV entry inh
C#CCNC(=O)C1=C[C@H](C(C)(C)C)C[C@H](OCc2ccc(CO)cc2)O1	24	8	·	-1%	·
COc1ccc(-c2noc(CSc3ccccc3)n2)cc1OC	67*	39*	8%	-3%	4%
CC(NC(=O)c1ccco1)C(=O)OCC(=O)c1ccc(Cl)s1 (centres undefined)	-9	-2	-9%[46.1 µM]	-16%	-18%[46.1 µM]
COc1ccc(-c2nc(CSCC(=O)NCCc3ccc(C)cc3)c(C)o2)cc1OC	·	·	3%[46.1 µM]	·	-2%[46.1 µM]
CCN1/C(=C2\C(=O)N(c3ccccc3)N=C2C)C=Cc2cc(C)ccc21	1	9	21%	2%	15%[46.1 µM]
O=C(NCc1ccccc1)NC1(C(=O)Nc2ccc3c(c2)OCCO3)CCCCC1	71*	30*	-6%	5%	?
CCOc1ccc(NC(=S)Nc2ccc(C)c([N+](=O)[O-])c2)cc1	-10	-5	1%	33%	-4%
Cc1ccc(C(=O)N2CCc3ccccc32)o1	98*	57*	?	-19%	?
